Test results: PubChem BioAssay (NCI)
The panel holds about 83,000 compounds, 20% with a hit somewhere; the sample as a whole holds those more often.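 Single-dose data. Exposure time 48 hours. Values below 10 considered active.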 Unmarked numbers belong to inactive results. Activity calls are given as the source filed them.

Key:
Assay in all cases: NCI-60 one-dose screen, 48 h (100 = growth as untreated, 0 = no growth, -100 = all killed)
Conditions in all cases: 10 µM unless noted
SR leukemia = test system: SR leukemia
RPMI-8226 leukemia = test system: RPMI-8226 leukemia
OVCAR-8 ovarian = test system: OVCAR-8 ovarian
OVCAR-5 ovarian = test system: OVCAR-5 ovarian
OVCAR-4 ovarian = test system: OVCAR-4 ovarian
SK-OV-3 ovarian = test system: SK-OV-3 ovarian
IGROV1 ovarian = test system: IGROV1 ovarian
OVCAR-3 ovarian = test system: OVCAR-3 ovarian
HS 578T breast = test system: HS 578T breast
NCI/ADR-RES ovarian = test system: NCI/ADR-RES ovarian
T-47D breast = test system: T-47D breast
BT-549 breast = test system: BT-549 breast
MDA-MB-435 melanoma = test system: MDA-MB-435 melanoma
SW-620 colon = test system: SW-620 colon
MCF7 breast = test system: MCF7 breast
HCT-116 colon = test system: HCT-116 colon
HCC-2998 colon = test system: HCC-2998 colon
KM12 colon = test system: KM12 colon

Compound | growth (SR leukemia) | growth (RPMI-8226 leukemia) | growth (OVCAR-8 ovarian) | growth (OVCAR-5 ovarian) | growth (OVCAR-4 ovarian) | growth (SK-OV-3 ovarian) | growth (IGROV1 ovarian) | growth (OVCAR-3 ovarian) | growth (HS 578T breast) | growth (NCI/ADR-RES ovarian) | growth (T-47D breast) | growth (BT-549 breast) | growth (MDA-MB-435 melanoma) | growth (SW-620 colon) | growth (MCF7 breast) | growth (HCT-116 colon) | growth (HCC-2998 colon) | growth (KM12 colon)
O=CN1N=C(c2cccc(Nc3ccnc4cc(Cl)ccc34)c2)CC1c1ccc(Cl)cc1 (stereo unspecified) | 8.98% (active) | 32.9% | 43.7% | 58.7% | 57.5% | 24.1% | 38.7% | -17% (active) | 1.82% (active) | 5.69% (active) | 43.3% | 8.58% (active) | -38.3% (active) | 23.4% | 14.6% | 1% (active) | 44.3% | 28.1%
COc1ccc(C(=O)Nc2ncc(Cc3ccc(Cl)cc3)s2)cc1 | 5.82% (active) | 18.2% | 25.7% | 30.2% | 49.1% | 40% | 14.4% | -16.2% (active) | 18.2% | 9.45% (active) | 25.9% | 17.8% | 2.35% (active) | 25.7% | 8.72% (active) | 3.61% (active) | 6.76% (active) | 5.8% (active)
CN(C)CCCNC(=O)c1cncnc1Nc1ccc2c(ccn2Cc2cccc(F)c2)c1 | -10.3% (active) | 86.3% | 101% | 97.5% | 116% | 111% | 90.1% | 93.4% | 81.3% | 99.2% | 101% | 92.2% | 79.6% | 88.3% | 71.4% | 66% | 97.6% | 98%
COc1ccccc1S(=O)(=O)Nc1ccc2c3c(cc(CCC(=O)NCCCCNc4cccc5c4C(=O)N(C4CCC(=O)NC4=O)C5=O)cc13)C(=O)N2C (stereo unspecified) | 13.9% | 53.6% | 4.39% (active) | 42% | -19.8% (active) | 34.6% | -9.53% (active) | 30% | -17.8% (active) | 88.2% | 3.74% (active) | -10.9% (active) | 23.2% | 7.68% (active) | 6.07% (active) | 46.2% | 10.9% | 20.2%
CN1CCN(c2ccc(NC3=CC(=O)c4ncncc4C3=O)cc2)CC1 | -5.62% (active) | -29.1% (active) | -53.2% (active) | -92.3% (active) | -99% (active) | -63.7% (active) | -86.6% (active) | -58.6% (active) | -19.6% (active) | -20.4% (active) | -48.2% (active) | -90.9% (active) | -90.3% (active) | -64.1% (active) | -64.3% (active) | -53.6% (active) | -78.2% (active) | -75.9% (active)
CC(=O)c1c(Nc2cccc(F)c2)[nH]c2c(Cl)cc(Cl)c(Cl)c2c1=O | 14.8% | -8.11% (active) | 7.74% (active) | 15.3% | 13.5% | 1.25% (active) | 17.9% | 14.8% | 4.68% (active) | 3.89% (active) | -11.1% (active) | 8.92% (active) | 2.08% (active) | 9.59% (active) | 2.73% (active) | 5.08% (active) | 10.7% | 4.18% (active)
COc1ccc(NC(=O)c2ccc(Nc3ncnc4c3cnn4-c3cccc(F)c3)cc2)cc1 | 95.2% | 96.6% | 99.2% | 100% | 103% | 111% | 109% | 110% | 97.4% | 103% | 96.1% | 104% | 102% | 103% | 96.5% | 103% | 107% | 100%
N#Cc1c(-c2ccccc2)cc(-c2ccccc2)n(CCCCC(=O)NO)c1=O | 7.41% (active) | 0.83% (active) | 15.6% | 13.6% | 34% | 42.1% | 20% | 20.5% | 27.4% | -16.2% (active) | 9.65% (active) | 52.8% | -13.7% (active) | 11.5% | 20.5% | 5.09% (active) | 29.3% | 22.9%
CN(C)c1ccc([C@@H](C(=O)Nc2cccc([N+](=O)[O-])c2)N(C(=O)c2cc3ccccc3[nH]2)c2cccc([N+](=O)[O-])c2)cc1 | 97% | 92.6% | 93.3% | 94.7% | 99.4% | 103% | 103% | 111% | 93.5% | 102% | 84% | 95.4% | 108% | 98.7% | 89.6% | 90.4% | 107% | 103%
COc1ccc(/C=C(\C(=O)NCc2cccnc2)S(=O)(=O)c2ccccc2)cc1OC | 17.4% | 18% | 28.3% | 45% | 42.1% | 81.1% | 19.7% | 19.7% | 59.3% | 83% | 12.1% | 35.5% | -8.51% (active) | 11.9% | 12.9% | 15% | 96.6% | 52.8%
COc1ccc(N/N=C/c2cn(-c3ccc(C(=O)O)cc3)nc2-c2cc3ccccc3oc2=O)cc1 | 44.8% | 51.6% | 65.4% | 70.2% | 79% | 99.1% | 71.5% | 74.1% | 106% | 67.6% | 49.6% | 77.8% | 52.4% | 52.9% | 49% | 49.7% | 41.8% | 48.2%
Fc1cc2[nH]ncc2c2c3c(c(-c4cn[nH]c4C(F)(F)F)nc12)CCCC3 | -30.2% (active) | 8.27% (active) | 6.94% (active) | 4.77% (active) | 24.1% | -24.5% (active) | 0.245% (active) | -11.3% (active) | -18.4% (active) | 45.6% | -16.2% (active) | -64.2% (active) | 26.2% | 4.23% (active) | 2.27% (active) | 1.05% (active) | -14.2% (active) | 9.4% (active)
CCCN(CCSSCCNc1nc(N(C)O)nc(N(C)O)n1)c1nc(N(C)O)nc(N(C)O)n1 | 129% | 42.6% | 70.9% | 58% | 55% | 57.1% | 83% | 51.6% | 131% | 85.1% | 61.9% | 7.99% (active) | 95.1% | 75.1% | 83.2% | 41% | 59.8% | 48.2%
O=C(Nc1ncc(Cc2ccccc2)s1)c1sc2ccccc2c1Cl | 16% | 28% | 27.8% | 41.8% | 68.1% | 28.8% | 33.1% | -30.6% (active) | 13.5% | 16.1% | 19.3% | 62.3% | -65.2% (active) | 20.4% | 14.4% | 24.8% | 17.6% | 12.5%
N=C(N)c1ccc(OCCSCCOc2ccc(C(=N)N)cc2)cc1 | 73.1% | 73.9% | 64% | 77.6% | 64.7% | 82% | 93.3% | 86.4% | 85.4% | 97.7% | 50.5% | 11.1% | 79.9% | 87.6% | 58.1% | 68.4% | 79.7% | 62.2%
CN(C)CCCn1c2c(c3cnccc3c1=O)C(=O)c1ccccc1-2 | -8.62% (active) | -13.6% (active) | -11.3% (active) | 0.0676% (active) | -9.31% (active) | 21.5% | 3.55% (active) | -11.8% (active) | 20.3% | -17.7% (active) | -5.32% (active) | 6.92% (active) | 3.83% (active) | -6.01% (active) | -3.97% (active) | -12.6% (active) | 3.98% (active) | 3.16% (active)
CCCC(=O)NC(c1ccc2c(c1)OCO2)c1cc(Cl)c2cccnc2c1O (stereo unspecified) | 10.9% | 17.7% | 10.6% | 54% | 19.3% | 29.8% | 16.2% | 17.6% | 44.4% | 1.56% (active) | 23% | 63.3% | 37.5% | 24.7% | 17.5% | 23.1% | 43.1% | 33.9%
